PubChem BioAssay (Tox21)
Several values for one entry are separate records, joined by “and”; a condition that tells them apart may be missing. Identical values can stand only once. Records with an inconclusive call do not appear. Some compounds were tested as several samples or in several runs, with calls that do not always agree. Activity calls are given as the source filed them. Unless noted, calls follow the shape of the dose curve; as a rule, active = well fitted curve in the direction sought with a large enough effect in the repeat runs; inconclusive = weak or mixed curves; inactive = no such curve, though single readings can be large; an effect the other way counts as inactive or inconclusive.

What was measured:
[1] = A CellTox Green Cytotoxicity Assay to monitor cytotoxicity in HepG2 cells - 8 hour (AID 1224890); also: nearly all actives have a fitted effect of over 45% in size; also: potency is read from the fitted curve at half-maximal effect
How it was run: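 HepG2, 600 cells/well premixed w/ CellTox Green; 5 h settle, 37 C/5% CO2; pintool cpd add (DMSO); 37 C, 40 h; fluorescence read at 0, 8, 16, 24, 32, 40 h.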

[2] = qHTS assay to identify small molecule antagonists of the estrogen receptor alpha (ER-alpha) signaling pathway using the BG1 cell line in the presence of 0.1 nM 17-beta-estradiol - cell viability counter screen (AID 1259241); also: nearly all actives have a fitted effect of over 40% in size; also: potency is read from the fitted curve at half-maximal effect
How it was run: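 Viability in VM7Luc4E2 cells after 22 hr compound exposure under 0.1 nM 17beta-estradiol stimulation, by CellTiter-Fluor.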

[3] = qHTS assay to identify small molecule antagonists of the androgen receptor (AR) signaling pathway using the MDA cell line in the presence of 0.5 nM R1881 - cell viability counter screen (AID 1259242); also: nearly all actives have a fitted effect of over 45% in size; also: potency is read from the fitted curve at half-maximal effect
How it was run: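 Live-cell protease fluorescence, CellTiter-Fluor, 30 min at 37C. Cells: MDA-kb2, 3,000/well, preincubated 5 hr. Compounds plus 0.5 nM R1881 final, 16 hr, 37C, 0% CO2.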

[4] = target: Estrogen receptor (Homo sapiens) (UniProt P03372); assay: qHTS assay to identify small molecule antagonists of the estrogen receptor alpha (ER-alpha) signaling pathway using the BG1 cell line in the presence of 0.1 nM 17-beta-estradiol (AID 1259244); also: nearly all actives have a fitted effect of over 50% in size; also: potency is read from the fitted curve at half-maximal effect
Estrogen receptor (Homo sapiens), sequence (P03372 whole entry, looked up): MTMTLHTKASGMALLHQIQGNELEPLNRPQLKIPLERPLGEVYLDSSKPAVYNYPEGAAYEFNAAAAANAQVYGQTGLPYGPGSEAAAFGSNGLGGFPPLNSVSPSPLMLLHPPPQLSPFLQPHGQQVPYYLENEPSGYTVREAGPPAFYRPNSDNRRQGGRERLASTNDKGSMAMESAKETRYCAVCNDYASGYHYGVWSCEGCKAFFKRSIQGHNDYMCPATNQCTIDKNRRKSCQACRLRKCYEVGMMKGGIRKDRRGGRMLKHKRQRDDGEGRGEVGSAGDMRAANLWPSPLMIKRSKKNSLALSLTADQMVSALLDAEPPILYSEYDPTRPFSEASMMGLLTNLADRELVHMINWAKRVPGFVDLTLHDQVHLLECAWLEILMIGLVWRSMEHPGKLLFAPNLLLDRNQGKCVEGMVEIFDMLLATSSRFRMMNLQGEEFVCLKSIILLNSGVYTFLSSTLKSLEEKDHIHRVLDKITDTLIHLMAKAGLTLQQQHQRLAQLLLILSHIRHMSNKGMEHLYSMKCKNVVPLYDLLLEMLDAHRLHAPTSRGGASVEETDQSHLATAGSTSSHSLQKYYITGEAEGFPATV
How it was run: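 Luminescence after ONE-Glo (30 min, room temperature) measured ERE-luciferase activity in VM7Luc4E2 cells treated 22 h with compound and 0.1 nM final 17beta-estradiol as stimulator.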

[5] = qHTS assay to identify small molecule HDAC inhibitors - cell viability counter screen (AID 1259365); also: series mostly up to about 92 µM; nearly all actives have a fitted effect of over 50% in size
How it was run: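 Cytotoxicity was gauged in wild-type HCT-116 cells after a brief 2hr treatment with DMSO-dissolved compounds at 37C and 5% CO2, using CellTiter-Glo luminescence developed for 30min at room temperature.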

[6] = qHTS assay to identify small molecule antagonists of the sonic hedgehog signaling (Shh) pathway - cell viability counter screen (AID 1259367); also: nearly all actives have a fitted effect of over 55% in size; also: potency is read from the fitted curve at half-maximal effect
How it was run: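 Tox21 library chemicals were tested on a Gli1-Luc NIH/3T3 clone (2,000 cells/well) stimulated by conditioned medium; viability was quantified as fluorescence from CellTiter-Fluor reagent added at 23 hr.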

[7] = target: Androgen receptor (Homo sapiens) (UniProt P10275); assay: qHTS assay to identify small molecule antagonists of the androgen receptor (AR) signaling pathway using the MDA cell line in the presence of 0.5 nM R1881 (AID 1259243); also: nearly all actives have a fitted effect of over 50% in size; also: potency is read from the fitted curve at half-maximal effect
Androgen receptor (Homo sapiens), sequence (P10275 whole entry, looked up): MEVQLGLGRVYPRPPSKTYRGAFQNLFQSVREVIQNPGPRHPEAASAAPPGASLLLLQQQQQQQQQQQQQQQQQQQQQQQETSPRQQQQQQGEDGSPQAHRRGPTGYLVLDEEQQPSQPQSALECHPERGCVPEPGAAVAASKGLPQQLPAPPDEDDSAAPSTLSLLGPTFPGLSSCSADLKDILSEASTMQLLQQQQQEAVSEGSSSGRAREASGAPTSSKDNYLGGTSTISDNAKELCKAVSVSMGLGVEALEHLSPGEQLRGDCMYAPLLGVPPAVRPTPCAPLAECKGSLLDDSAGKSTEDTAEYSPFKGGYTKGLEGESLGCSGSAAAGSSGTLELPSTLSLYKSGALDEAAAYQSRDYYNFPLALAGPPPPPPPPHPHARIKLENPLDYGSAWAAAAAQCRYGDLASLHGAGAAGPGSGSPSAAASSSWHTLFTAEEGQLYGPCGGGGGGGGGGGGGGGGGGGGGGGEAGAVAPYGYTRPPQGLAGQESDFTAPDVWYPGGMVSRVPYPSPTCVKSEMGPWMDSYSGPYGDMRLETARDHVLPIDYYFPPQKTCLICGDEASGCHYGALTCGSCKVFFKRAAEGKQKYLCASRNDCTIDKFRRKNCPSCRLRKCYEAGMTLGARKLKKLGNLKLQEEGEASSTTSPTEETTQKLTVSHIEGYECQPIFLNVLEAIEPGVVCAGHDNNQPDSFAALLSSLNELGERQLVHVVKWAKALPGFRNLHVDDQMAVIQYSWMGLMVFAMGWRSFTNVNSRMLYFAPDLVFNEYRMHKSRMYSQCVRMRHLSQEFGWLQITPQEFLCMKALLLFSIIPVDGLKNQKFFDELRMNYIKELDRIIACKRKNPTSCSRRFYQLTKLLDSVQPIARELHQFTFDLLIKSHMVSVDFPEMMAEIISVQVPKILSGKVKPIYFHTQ
How it was run: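 MDA-kb2, MMTV-luc (AR/GR elements); 3,000 cells/well; cpd + 0.5 nM R1881 final; 16 hr 37C, 0% CO2; ONE-Glo 30 min RT; luminescence.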

[8] = qHTS assay to identify small molecule agonists of the sonic hedgehog signaling (Shh) pathway - cell viability counter screen (AID 1259366); also: nearly all actives have a fitted effect of over 50% in size; also: potency is read from the fitted curve at half-maximal effect
How it was run: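 Stable Gli1-Luc NIH/3T3 clone, 2,000 cells/well. Compound exposure 24hr at 37C. Read-out: CellTiter-Fluor fluorescence.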

[9] = qHTS assay to identify small molecule HDAC inhibitors (AID 1259364); also: potency is read from the fitted curve at half-maximal effect;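 also: wild-type HCT-116 cells with endogenous class I/II HDAC activity; nearly all actives have a fitted effect of over 45% in size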
How it was run: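 HCT-116 (wild type), 1,500 cells/well, overnight; compound 2 hr 37C 5% CO2; HDAC-Glo I/II reagent 30 min RT; luminescence readout.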

[10] = qHTS assay to identify small molecule phospholipidosis (PLD) inducers (AID 1259344; active = well fitted curve in the direction sought with a large enough effect; an effect the other way counts as inactive or inconclusive)
How it was run: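 Image-based: LipidTOX Red pit count/intensity per well and per cell; HepG2, 24 h compound at 37 C, PFA fixation, Hoechst counterstain.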

Measured: Potency

Nc1ccc(-c2ccccc2)cc1
inactive: [1] | [2] | [3] | [4] | [5] | [6]

N#Cc1cc(Br)c(O)c(Br)c1
inactive: [1] | [2] | [3] | [5] | [8] | [6]
active: [7] 61.1 µM and 46.8 µM | [4] 61.1 µM and 41.7 µM

CCCCNC(=O)n1c(NC(=O)OC)nc2ccccc21
inactive: [1] | [2] | [3] | [7] | [4] | [5]
active: [9] 21.6 µM and 19.3 µM
60.8 µM (active) and inactive: [6]

NNC(N)=S
inactive: [1] | [2] | [3] | [5]
active: [6] 20.1 µM and 61.1 µM
63.5 µM (active) and inactive: [4]

CC(C)NC(C)C
inactive: [1] | [2] | [3] | [4] | [10] | [9] | [5] | [8] | [6]

Nc1ccc(Cl)cc1N
inactive: [2] | [3] | [7] | [10] | [5] | [8] | [6]
active: [9] 19.3 µM
inactive and 21.9 µM (active): [1]

CCc1cccc(CC)c1N(COC)C(=O)CCl
inactive: [1] | [2] | [3] | [5]
active: [7] 23.5 µM and 27.3 µM | [4] 47 µM | [8] 27.3 µM | [6] 59.1 µM

Nc1ccncc1
inactive: [1] | [2] | [3] | [7] | [10] | [9] | [5] | [6]

C=C(C)[C@H]1Cc2c(ccc3c2O[C@@H]2COc4cc(OC)c(OC)cc4[C@@H]2C3=O)O1
24.7 µM (active) and inactive: [8]
active: [2] 0.0486 µM | [3] 78 nM and 54.5 nM and 106 nM | [7] 31 nM and 19.3 nM and 47.3 nM | [6] 22 µM and 6.11 µM
inactive: [1] | [10] | [9] | [5]

CCCCOCCOP(=O)(OCCOCCCC)OCCOCCCC
inactive: [1] | [2] | [3] | [4] | [9] | [5] | [6]

O=C(Nc1ccc(Br)cc1)c1cc(Br)cc(Br)c1O
active: [3] 13.3 µM | [9] 6.83 µM and 6.11 µM and 6.68 µM
inactive and 43.6 µM (active): [1]
inactive: [2] | [10] | [5]

CCN(CC)C(=O)/C(Cl)=C(\C)OP(=O)(OC)OC
inactive: [1] | [2] | [3] | [7] | [4] | [10] | [5] | [8] | [6]

CCC(C)(C)c1ccc(O)cc1
inactive and 43.6 µM (active): [1]
inactive: [2] | [3] | [4] | [10] | [9] | [5] | [8] | [6]

CC(C)c1ccc(CO)cc1
inactive: [1] | [2] | [3] | [4] | [5] | [6]

Cc1cc(Cl)ccc1OCCCC(=O)O
inactive: [1] | [2] | [3] | [7] | [9] | [5] | [6]

CCOC(=O)C(C)OC(=O)c1cc(Oc2ccc(C(F)(F)F)cc2Cl)ccc1[N+](=O)[O-] (configuration not stated)
inactive: [1] | [2] | [3] | [4] | [9] | [5] | [6]

Clc1nc(Cl)nc(Cl)n1
inactive: [1] | [2] | [3] | [4] | [9] | [5] | [6]

O=C(O)CC[N+](=O)[O-]
inactive: [1] | [2] | [3] | [7] | [9] | [5] | [8] | [6]

CCCCC(CC)COC(=O)c1ccc(C(=O)OCC(CC)CCCC)c(C(=O)OCC(CC)CCCC)c1 (configuration not stated)
inactive: [1] | [2] | [3] | [7] | [5] | [6]

Oc1ccc(-c2ccccc2)cc1
inactive: [1] | [2] | [3] | [4] | [5] | [6]

CC(C)Oc1cc(-n2nc(C(C)(C)C)oc2=O)c(Cl)cc1Cl
active: [7] 54.5 µM
inactive: [1] | [2] | [3] | [9] | [5] | [8] | [6]

Nc1c(Cl)cc([N+](=O)[O-])cc1Cl
active: [7] 6.9 µM and 27.3 µM
inactive: [1] | [2] | [3] | [5] | [8] | [6]

CC(C)C(=O)OCC(C)(C)C(OC(=O)C(C)C)C(C)C (configuration not stated)
inactive: [1] | [2] | [3] | [4] | [9] | [5] | [8] | [6]

CC(C)(OOC(C)(C)c1ccccc1)c1ccccc1
inactive: [1] | [2] | [3] | [5] | [8] | [6]
active: [7] 24 µM

CCCCN(CCCC)N=O
inactive: [1] | [2] | [3] | [4] | [9] | [5] | [6]

CCOCN(C(=O)CCl)c1c(C)cccc1CC
inactive: [1] | [2] | [3] | [9] | [5]
active: [4] 45.9 µM and 48.6 µM | [8] 57.7 µM and 30.6 µM | [6] 54.5 µM

c1cc(OCC2CO2)ccc1Cc1ccc(OCC2CO2)cc1 (configuration not stated)
inactive: [1] | [2] | [3] | [7] | [9] | [5]
active: [6] 61.1 µM

CCCCCCCCOC(=O)c1ccccc1C(=O)OCCCCCCCC
inactive: [1] | [2] | [3] | [7] | [10] | [9] | [5] | [6]

CCC(=O)O[C@H]1CC[C@H]2[C@@H]3CCC4=CC(=O)CC[C@]4(C)[C@H]3CC[C@]12C
inactive: [2] | [3] | [7] | [5] | [6]
active: [1] 43.6 µM

CCCCCCCCCCCOC(=O)c1ccccc1C(=O)OCCCCCCCCCCC
inactive: [1] | [2] | [3] | [4] | [9] | [5] | [6]

CC1(C)C(C=C(Cl)Cl)C1C(=O)OC(C#N)c1cccc(Oc2ccccc2)c1 (configuration not stated)
inactive: [1] | [2] | [3] | [4] | [10] | [9] | [5] | [6]

Oc1c(Cl)c(Cl)c(Cl)c(Cl)c1Cl
inactive: [1] | [2] | [3] | [9] | [5] | [6]
active: [4] 30 µM and 30.6 µM

Brc1ccc(Oc2cc(Br)c(Br)cc2Br)c(Br)c1
inactive: [1] | [2] | [3] | [4] | [5] | [8] | [6]

Nn1cnnc1
inactive: [1] | [2] | [3] | [4] | [9] | [5] | [8] | [6]
